# Measured values reported in ChEMBL document CHEMBL4513216, “Probing the Open Global Health Chemical Diversity Library for Multistage-Active Starting Points for Next-Generation Antimalarials” (ACS Infect Dis, 2020).
# Screen size: about 69,000 compounds; about 8,600 (12%) showed an effect of 50% or more. This excerpt belongs to a sample that is enriched for strong results.
# Test system: Plasmodium berghei
# Assay: Screen against P. berghei liver stage (PbLuc), transformed with Luciferase, at 10uM
# Assay type: functional, HepG2
# Conditions: tested at 10 uM
row,SMILES,INHIBITION [%]
1,Oc1cc(CC2COCCN(CC3(O)CCOCC3)C2)ncn1 (stereo unspecified),6.26
2,CC(C)Cc1cc(NC(=O)c2ccc(=O)[nH]n2)n(C)n1,40.3
3,CN1CCCN(c2nccc(-c3c[nH]nc3-c3ccncc3)n2)CC1,42.6
4,CCN1CCC2(CCN(Cc3ccc(OC)cc3)CC2)C1=O,38.3
5,O=C([C@@H]1COC[C@H]2CN(C3CCOCC3)C[C@H]21)N1CCCCO1,-3.1
6,CC(=O)N(Cc1noc(C)n1)C1CCN(Cc2ccccn2)C1 (stereo unspecified),-39.7
7,Cc1nc(C2CCCN(c3ncc(Br)cn3)C2)no1 (stereo unspecified),19.8
8,Cc1ccc(N2CCC3(CC2)COCCN(c2nccs2)C3)nn1,6.72
9,COc1cccc(CCC2CCCCN2)c1 (stereo unspecified),36
10,c1cc(-c2nnc3sc(CCN4CCCC4)nn23)ccn1,46.1
11,Cc1noc(C)c1CN(C)c1nc(C2CCCC2)nc2c1cnn2C,20
12,O=C(c1ccccc1)N(CC1CC1)c1cccnc1,39.7
13,O=C(NCCN1CCCCC1)c1ccn(-c2ccccc2)n1,19.6
14,CC(NC(=O)NCCCN1CCCC1=O)c1nncn1C (stereo unspecified),-7.31
15,CCC(CC)C(=O)N1CCC2(C1)CN(c1ccccc1)C(=O)CN2C (stereo unspecified),28.4
16,Cn1c(CCN2CCN(c3ccc(O)cc3)CC2)nc2ccccc21,61.9
17,COc1ccc(CC(=O)N2CCCC(Cn3cc(CN)nn3)C2)cc1 (stereo unspecified),12.7
18,CN(CC(=O)NCCc1ccccn1)C(=O)c1cccs1,11
19,COc1ccc(NC2(C(=O)N3CCn4cncc4C3)CCCC2)cc1,18.5
20,Fc1cccc(CN2C[C@@H]3COC[C@]3(COCc3ccncc3)C2)c1,49.7
21,CS(=O)(=O)c1cn[nH]c1C1CCCN1C(=O)c1cccnc1 (stereo unspecified),24.4
22,NS(=O)(=O)CCN(CCc1cccc(F)c1)C1CCCC1,36.3
23,c1cnc(N2CCC3(CC2)CN(CC2CC2)c2ccccc23)nc1,83.2

row,SMILES,INHIBITION [%]
1,COc1ccc(OCCNc2cccc(C(=O)N3CCOCC3)c2)cc1,-12.5
2,OCC1CCCN1c1cc(NCc2cccnc2)ncn1 (stereo unspecified),-7.35
3,Cn1ncc2c1NC(=O)CC2c1ccc(Cl)cc1Cl (stereo unspecified),34
4,Cc1cccc(S(=O)(=O)N2CC[C@H]3CO[C@H](CN(C)C)[C@H]3C2)c1,-1.55
5,O=c1c(S(=O)(=O)N2CCCC2)cccn1Cc1c(F)cccc1Cl,7.92
6,CC1CC2(CCN(C(=O)c3c[nH]cn3)CC2)c2ccccc21 (stereo unspecified),5.68
7,COc1cccc(CC(=O)N2CCCC(c3nncn3C)C2)c1 (stereo unspecified),-26.6
8,CN(C)c1ccc(CCCNC(=O)NCC(O)c2ccsc2)cc1 (stereo unspecified),8.92
9,O=C(c1csc(C2CC2)n1)N1CCCCC1Cn1cccn1 (stereo unspecified),52.5
10,O=C(c1ccc(F)c(F)c1)N1CCCSCC1CN1CCCC1 (stereo unspecified),25.3
11,CCC(OC)C(=O)NCC1CCN(c2cnn(C)c(=O)c2)CC1 (stereo unspecified),-0.275
12,CN1CCc2ncc(CNC(=O)c3cccn3C)n2CC1,20.9
13,CCn1cc2c(n1)CN(Cc1ccncc1)CC2COCC1CC1 (stereo unspecified),40.9
14,CCn1nc(C)c(S(=O)(=O)Nc2cccc(C(=O)O)c2C)c1C,62.4
15,COCCN(C)C[C@@H]1CCC[C@@H]2CN(Cc3ccc(OC)nc3)C[C@@H]21,20.1
16,O=C1CCC2(CCCN(Cc3ccccc3F)C2)N1CC1CC1 (stereo unspecified),-19.6
17,COCc1nnc2n1CCN(Cc1ccoc1)C2,33
18,CCn1cnnc1C1CCN(C(=O)c2cc3c(s2)CCC3)CC1,61.3
19,CC(=O)N1CCC(C)(c2cc(C(=O)NCC3CC3)nc(C)n2)CC1,9.075
20,CCN(CC)CC(=O)Nc1ccc(-n2ccc(C(N)=O)n2)cc1,50.2
21,CN1CCN(c2ncc3c(=O)n(Cc4ccco4)ccc3n2)CC1,41.3
22,CNC(=O)c1sccc1N(C)S(=O)(=O)c1ccc(Cl)cc1,84.7
23,Cc1ncnc2c1CCN(Cc1ccccn1)CC2,-64.8

row,SMILES,INHIBITION [%]
1,CCS(=O)(=O)N1CCC2(CC1)CC(COC)N(c1ncccn1)C2 (stereo unspecified),65.6
2,CC(=O)c1ccc(C(=O)NCc2cccnc2N2CCCC(O)C2)s1 (stereo unspecified),69.7
3,CCc1ccc(NC(=O)CCN2CC(n3nc(C)cc3C)C2)cc1,52.6
4,Cc1nc(CN2CCN(C(=O)c3sccc3C)CC2)cs1,-117
5,Cc1cc(CN2CCN(C(=O)NCc3ccc(C)s3)CC2)on1,-24.2
6,CN(CCc1ccncc1)CCc1nccs1,79.5
7,Cc1nc(CN2C[C@@H]3COC[C@]3(COCC(=O)N(C)C)C2)cs1,43.1
8,Cc1cc(NC(=O)C2CN(Cc3ccccc3)CCO2)ccn1 (stereo unspecified),96.2
9,Cc1nn(C)c2nc(N3CCN(Cc4nccn4C)CC3)sc12,37.6
10,COc1ncc(C2(O)CCN(Cc3cc(F)ccc3F)CC2)c(OC)n1,24.8
11,CC(=O)c1ccc(OCC(=O)NS(=O)(=O)c2cccnc2)cc1,35.9
12,O=C(c1ccc(F)c(F)c1)N1CCN2CCCC2C1 (stereo unspecified),9.52
13,Cc1ccc(CN2CCCC3(CCN(S(=O)(=O)N(C)C)C3)C2)o1 (stereo unspecified),48.3
14,c1ccc(Cn2cc(CNc3ncnc4c3CCNCC4)cn2)cc1,23.6
15,COc1cccc2sc(N(C)CC(=O)NCc3nc(C)no3)nc12,-14.9
16,CS(=O)(=O)NCc1ncn2c1CN(Cc1cccs1)CCC2,-17.9
17,O=C1NCC2(CCCN(Cc3ccc(F)cc3)C2)Oc2ccccc21 (stereo unspecified),46
18,O=C1CCCCCN1CCc1nc(-c2cccnn2)no1,9.04
19,CN(C)S(=O)(=O)c1ccc(CNC(=O)c2cn3c(n2)CNCC3)cc1,39.9
20,Cc1csc(C2(NCc3nc(-c4ccco4)no3)CCCC2)n1,62
21,c1ccc(OC[C@]23COC[C@H]2CN(c2ncccn2)C3)nc1,31.9
22,COc1cccc(CC2(CO)CCCN(c3nccs3)C2)c1 (stereo unspecified),3.46
23,O=C(c1cc[nH]n1)N1CCCC1c1cc(Nc2ccccn2)n[nH]1 (stereo unspecified),-20.2

row,SMILES,INHIBITION [%]
1,Cc1nc(CN2C(=O)C[C@H]3[C@H]2CCN3C2CCOC2)cs1 (stereo partly specified),-43.1
2,CCOc1ccc(C#N)cc1NCC(=O)OC,-38.7
3,Cn1ccnc1CN1CCC2(CC(=O)N(c3cccc(F)c3)C2)C1 (stereo unspecified),25.3
4,CCN(C)C[C@@H]1CN(S(=O)(=O)c2ccc(C#N)cc2)C[C@@H]1CO,58.6
5,Cc1cn(-c2ccccc2)nc1NS(=O)(=O)c1cccc(C(=O)O)c1,40.9
6,Cc1cc(NCC(C)C)ccc1C(=O)N(C)C,21.5
7,Cc1cnn(CCCNC(=O)NCCS(=O)(=O)Nc2ccccc2)c1,-4.4
8,CN1CCOC(C(=O)Nc2nc(-c3ccc(Cl)cc3)n[nH]2)C1 (stereo unspecified),-29.5
9,Cn1cnc2ccc(NC(=O)CC3CCN(C4CCCCC4)CC3)cc21,12.17
10,CC(NC(=O)Nc1cccnc1N1CCCC1)c1ccccn1 (stereo unspecified),-17.9
11,Cc1nc(CO[C@@H]2CN(Cc3cccs3)[C@@H]3COC[C@@H]32)cs1,-33.3
12,COc1cc(C(C)NCc2ncccc2C)ccc1SC(F)F (stereo unspecified),66.2
13,Cc1nc(COC(=O)c2cccc3c2OCCO3)cs1,48.8
14,Cc1ccc(N2CC[C@H]3O[C@H](C(=O)N4CCCCO4)CC[C@H]32)nn1,46.4
15,CSCCNc1ccc(C(=O)N(C)Cc2ccc3ccccc3n2)cn1,56.1
16,COCC(=O)N1CCCN(c2ncnc3c2CCNCC3)CC1,11.7
17,O=C(NCc1nnc2n1CCCC2)N1CCc2sccc2C1,5.7
18,COC(=O)c1ccc(CN(C(C)C)C(C)C)o1,42.1
19,O=C1NCCCCC1NCc1csc(-c2ccccn2)n1 (stereo unspecified),8.07
20,NC(=O)[C@@H]1Cc2ccccc2CN1S(=O)(=O)N1CCCCCC1,32
21,Cc1cncnc1C1CCN(CCO)CC1,-20.6
22,CCn1cnnc1CNC(=O)NC(C)C(C)C (stereo unspecified),10
23,Cn1nc2c(cc1=O)CN(Cc1coc(-c3ccc(F)cc3)n1)CC2,-0.113

row,SMILES,INHIBITION [%]
1,CC(C)NC(=O)c1ccc2nnc(C3CCN(S(C)(=O)=O)C3)n2c1 (stereo unspecified),10.6
2,CCC(CO)N(Cc1cccs1)C(=O)Cc1ccc(O)cc1 (stereo unspecified),71.1
3,CN(Cc1c[nH]nc1-c1ccc(F)cc1F)Cc1nccn1C,52.2
4,CCCC(NC(=O)c1cc(C)ccc1O)c1nnn[nH]1 (stereo unspecified),34.6
5,CCc1ccc(C(=O)N2CCCC(n3nc(C)nc3C)C2)o1 (stereo unspecified),33.73
6,Cc1ccc(N2CCCC(NCc3ccc4c(c3)CCO4)C2)nn1 (stereo unspecified),7.12
7,Cc1cc(N(C)Cc2cc(C(C)(C)C)n[nH]2)nc(-c2cccnc2)n1,76.5
8,Cc1nn(CCO)c(C)c1CN1CCN(C2CCCCC2)C(=O)C1,16.9
9,CCNc1cc2c(nn1)CCN(C(=O)CCc1c(C)noc1Cl)C2,0.411
10,CS(=O)(=O)NC1CCCN(C(=O)NCc2cccnc2)C1 (stereo unspecified),-6.62
11,Cc1ncsc1C(=O)NC1CCN(Cc2cccc3c2OCCO3)CC1,33.8
12,C1CCC(CNC2CCSCC2)(N2CCOCC2)CC1,51.1
13,CCC(C)[C@H](N)c1nnc(SCC(=O)Nc2ccc(C)cc2C)o1 (stereo partly specified),40.4
14,Cn1nccc1C(=O)N1C[C@@H]2CC[C@H](Oc3cccc(F)c3)[C@@H]2C1,25.6
15,CCc1[nH]ncc1C(=O)N1CCCC(n2cc(C)cn2)C1 (stereo unspecified),-12.2
16,Cc1ccnc(C(NC(=O)c2sc(C)nc2C)C2CC2)n1 (stereo unspecified),63.5
17,CNC(=O)N1CCC(=Cc2ccccc2)CC1,-27.4
18,Cn1cc(C(=O)NCc2ccc(N3CCCC3)nc2)ccc1=O,35.9
19,CCN(Cc1noc(CC(C)C)n1)Cc1ccccc1C,42.4
